Data on 9 compounds can be found in PubChem BioAssay.

SMILES strings stand for the structures. Activity calls are given as the source filed them. Unless noted, how the calls were made is not given here.

A short description of assay [1]: compound effects on lung adenocarcinoma cell viability – A549, calcein-AM fluorescence, 48 h, basal, profiling panel (AID 1162). Further: test concentration not given here. The note with it: higher = more signal.
Assay [2] in a line: compound effects on differentiated 3T3-L1 adipocyte viability – cell-based, 3T3-L1 adipocytes, calcein-AM fluorescence, 48 h, basal, profiling panel (AID 1163). Further: test concentration not given here. The note with it: 3T3-L1 adipocytes viability, higher = more signal.
Assay [3] in a line: compound effects on hepatocellular carcinoma cell viability – HepG2, calcein-AM fluorescence, 48 h, basal, profiling panel (AID 1164). Further: test concentration not given here. The note with it: higher = more signal.
Assay [4] is described as follows: compound effects on multiple myeloma cell viability – MM1S, calcein-AM fluorescence, 48 h, basal, profiling panel (AID 1165).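 Further: viability of MM1S multiple myeloma cells under basal unstimulated conditions; test concentration not given here.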 The note with it: higher = more signal.
A short description of assay [5]: calcein-AM signal in unstimulated myeloma cells – cell-based, calcein-AM fluorescence, 48 h, PK04 Diversity Set, profiling panel (AID 1166).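 Further: cells grown under basal conditions without added stimulus; test concentration not given here.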 The conditions noted are these: RPMI8226 myeloma viability, higher = more signal.
A short description of assay [6]: JC-1 mitochondrial signal, unstimulated HepG2 cells – cell-based, JC-1 fluorescence, 24 h, 100 nL compound, profiling panel (AID 1167). Further: test concentration not given here. The note with it: HepG2 mitochondrial potential, higher = more signal.
The nature of assay [7]: JC-1 mitochondrial signal, unstimulated adipocytes – cell-based, JC-1 fluorescence, 3T3-L1 adipocytes, 24 h, 100 nL compound, profiling panel (AID 1168). Further: test concentration not given here. The conditions noted are these: JC-1 mitochondrial fluorescence, higher = more signal, called active from +8 up or from −8 down.
The nature of assay [8]: JC-1 mitochondrial signal, unstimulated myeloma cells – cell-based, JC-1 fluorescence, RPMI8226, 24 h, 100 nL compound, profiling panel (AID 1169). Further: test concentration not given here. The conditions noted are these: JC-1 mitochondrial potential fluorescence, higher = more signal.
Assay [9] can be described thus: JC-1 mitochondrial signal, unstimulated MM1S myeloma – cell-based, JC-1 fluorescence, 24 h, 100 nL compound, profiling panel (AID 1170). Further: test concentration not given here. The note with it: MM1S mitochondrial potential, higher = more signal.
The nature of assay [10]: resazurin metabolic signal in A549 cells – cell-based, resazurin fluorescence, 24 h, PK04 Diversity Set, profiling panel (AID 1171). Further: test concentration not given here. The note with it: A549 viability, higher = more signal, called active from +8 up or from −8 down.
Assay [11] in a line: resazurin metabolic signal in HepG2 cells – cell-based, resazurin fluorescence, 24 h, PK04 Diversity Set, profiling panel (AID 1172). Further: test concentration not given here. The note with it: HepG2 viability, higher = more signal. For orientation: Resazurin is reduced to fluorescent resorufin, in cell work by metabolically active cells.
Assay [12] in a line: budding yeast growth changes without added modifier – OD600, strain BY4716, 24 h, basal condition, primary screen (AID 1173). The note with it: S. cerevisiae BY4716 growth, OD600, 24 h; higher = more signal, called active from +8 up or from −8 down.
Assay [13] is described as follows: viability profiling in MM1S myeloma cells – cell-based, resazurin fluorescence, basal, 24 h, PK04 Diversity Set, profiling panel (AID 1174). Further: test concentration not given here. The note with it: higher = more signal, called active from +8 up or from −8 down.
Assay [14] addresses Dihydroorotate dehydrogenase (quinone), mitochondrial (Plasmodium falciparum (isolate 3D7)) (UniProt Q08210). In words: inhibition of P. falciparum DHODH – biochemical, C-terminal His tag, absorbance 600 nm, primary screen (AID 1175).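 Further: recombinant parasite enzyme with a five histidine tag at its C terminus; test concentration not given here.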 The note with it: PfDHODH enzyme, DCIP absorbance 600 nm; higher = more signal, called active from +8 up or from −8 down.
The nature of assay [15]: inhibition of PAO1 biofilm formation – strain PAO1, LB-PBS medium, absorbance 600 nm, primary screen (AID 1176). Further: test concentration not given here. The note with it: P. aeruginosa PAO1 growth/biofilm, A600, 12 h; higher = more signal.
Assay [16] is described as follows: growth modulation of vineyard yeast isolate – strain RM11-1a, OD600, basal, 24 h, primary screen (AID 1177).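 Further: cultures grown under basal conditions with no added stressor; test concentration not given here.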 The note with it: S. cerevisiae RM11-1a growth, OD600, 24 h; higher = more signal, called active from +8 up or from −8 down.
Assay [17] can be described thus: growth of efflux-deficient E. coli DRC39 – strain DRC39, OD650, 24 h, E. coli filamentation inducers, primary screen (AID 1178).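 Further: growth measured as culture turbidity by optical density at 650 nm; test concentration not given here.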 The conditions noted are these: E. coli DRC39 acrAB, higher = more signal, called active from +8 up or from −8 down.
A short description of assay [18]: growth of efflux-deficient E. coli DRC39 – strain DRC39, OD650, 48 h, E. coli filamentation inducers, primary screen (AID 1179).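 Further: screen aims at cell division blockers that make cells filament.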 The note with it: E. coli DRC39 delta-acrAB growth, higher = more signal, called active from +8 up or from −8 down.
Assay [19] can be described thus: viability profiling in RPMI8226 myeloma cells – cell-based, resazurin fluorescence, basal, 24 h, PK04 Diversity Set, profiling panel (AID 1180).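 Further: RPMI8826 multiple myeloma cell line at 5000 cells per well; test concentration not given here.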 The conditions noted are these: higher = more signal.
Assay [20] addresses E3 ubiquitin-protein ligase XIAP (Homo sapiens) (UniProt P98170). Put plainly: small molecules binding XIAP protein – biophysical, small-molecule microarray, fluorescence 635 nm, primary screen (AID 1181).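 Further: score merges 667 nm emission and signal to noise over triplicate slides.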 The conditions noted are these: higher = more signal.

Dihydroorotate dehydrogenase (quinone), mitochondrial (Plasmodium falciparum (isolate 3D7)), sequence (Q08210 whole entry, looked up): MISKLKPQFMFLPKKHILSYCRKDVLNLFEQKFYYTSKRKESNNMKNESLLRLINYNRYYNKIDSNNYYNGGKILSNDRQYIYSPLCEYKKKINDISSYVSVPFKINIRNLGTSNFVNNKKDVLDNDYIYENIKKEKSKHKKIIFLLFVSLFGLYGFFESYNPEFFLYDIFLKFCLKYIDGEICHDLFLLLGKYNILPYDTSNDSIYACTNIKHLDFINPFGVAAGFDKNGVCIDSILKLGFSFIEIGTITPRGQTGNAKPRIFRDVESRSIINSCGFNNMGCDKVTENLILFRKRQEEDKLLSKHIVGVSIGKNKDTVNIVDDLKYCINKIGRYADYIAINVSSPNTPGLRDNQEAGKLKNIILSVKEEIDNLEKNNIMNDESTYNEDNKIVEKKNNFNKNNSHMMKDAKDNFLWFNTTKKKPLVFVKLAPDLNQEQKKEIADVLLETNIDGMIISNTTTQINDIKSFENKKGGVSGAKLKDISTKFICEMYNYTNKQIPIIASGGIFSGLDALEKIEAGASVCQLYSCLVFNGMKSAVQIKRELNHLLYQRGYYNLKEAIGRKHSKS
E3 ubiquitin-protein ligase XIAP (Homo sapiens), sequence (P98170 whole entry, looked up): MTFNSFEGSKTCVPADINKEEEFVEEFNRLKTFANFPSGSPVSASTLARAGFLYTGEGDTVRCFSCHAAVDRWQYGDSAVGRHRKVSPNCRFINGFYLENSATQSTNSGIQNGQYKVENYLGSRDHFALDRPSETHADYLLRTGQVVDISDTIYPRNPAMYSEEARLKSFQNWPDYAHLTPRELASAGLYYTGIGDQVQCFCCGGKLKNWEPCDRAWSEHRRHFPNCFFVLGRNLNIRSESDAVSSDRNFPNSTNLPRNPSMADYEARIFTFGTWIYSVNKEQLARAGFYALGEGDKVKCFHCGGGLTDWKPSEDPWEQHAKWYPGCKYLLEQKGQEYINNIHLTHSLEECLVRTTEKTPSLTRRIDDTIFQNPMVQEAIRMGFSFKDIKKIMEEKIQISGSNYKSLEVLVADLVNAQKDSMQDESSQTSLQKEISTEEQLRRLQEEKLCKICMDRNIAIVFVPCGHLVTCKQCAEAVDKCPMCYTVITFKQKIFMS

Take `C[N+](C)(C)CCCCCCNC(=O)[C@H]1C[C@H]2C(=O)NCC(=O)N2[C@H]1c1ccc(O)cc1`: the z-score in assay [1] is -0.93; in assay [2], -0.313; in assay [3], -0.799; in [4] it was -1.17; in assay [5], -0.121; in assay [6], -1.71. Also, the z-score in [7] was -0.159 (inactive); in [8] it was 0.0729; in assay [9] it was -0.235; in [10] it was 0.14 (inactive); in assay [11] it was 0.767; in assay [12], -0.275 (inactive). Also, the z-score was -0.301 (inactive) in assay [13]; 0.823 (inactive) in assay [15]; 0.0387 (inactive) in assay [16]; -0.298 (inactive) in assay [17]; -0.785 (inactive) in assay [18]; -0.116 in assay [19]. Also, the composite z-score in [14] is -0.435 (inactive); in assay [20], 0.175.
`Cc1cc(C)c(C(O)C2C=CC3C(=O)N(c4ccccc4)C(=O)C3N2Nc2ccc(C(C)C)cc2)c(C)c1` (stereo not given): the z-score in assay [1] is -0.314; in [2], 0.669; in [3], 0.273; in assay [4] it was -0.0101; in [5], -0.792; in assay [6], -1.37. In addition, the z-score in assay [7] was -1.13 (inactive); in assay [8], -0.698; in assay [9], 0.19; in assay [10], -1.72 (inactive); in assay [11], -1.47; in assay [12], 0.626 (inactive). The z-score in assay [13] was -1.8 (inactive); in assay [15], 1.28 (inactive); in assay [16], 1.58 (inactive); in assay [17] it was -0.841 (inactive); in assay [18], -0.876 (inactive); in [19], -1.08. The results for the composite z-score in assay [14] and in assay [20] were 0.68 (inactive) and -0.387, respectively.
As to `[N-]=[N+]=NCc1ccccc1C[C@]1(C(N)=O)N=C(c2ccc(OCCCO)cc2)O[C@H]1c1ccccc1`, the z-score was -0.277 in [1]; -0.0112 in assay [2]; -0.284 in assay [3]; -2.25 in assay [4]; -1.04 in assay [5]; -0.417 in assay [6]. In addition, the z-score was 0.587 (inactive) in [7]; -0.715 in [8]; -0.464 in assay [9]; 0.004 (inactive) in assay [10]; 1 in [11]; -0.198 (inactive) in assay [12]. In addition, the z-score in [13] was -0.726 (inactive); in assay [15], -0.786 (inactive); in [16] it was 1.4 (inactive); in assay [17], 0.146 (inactive); in [18], 0.98 (inactive); in assay [19] it was -0.581. For the same compound, the composite z-score in assay [14] is 0.921 (inactive); in assay [20] it was 0.1.
Take `CCOC(=O)c1ccc(NC(=O)O[C@H]2[C@H](OC(=O)Nc3ccc4c(c3)OCO4)[C@H](OC(=O)Nc3ccc4c(c3)OCO4)[C@@H](OC)O[C@@H]2CO)cc1`: the z-score in [1] was -0.83; in assay [2], 0.529; in assay [3] it was -1.02; in assay [4], -0.982; in [5], -1.21; in assay [6], -0.691. The z-score in assay [7] was -0.289 (inactive); in assay [8] it was -0.576; in assay [9] it was -1.09; in [10] it was -0.824 (inactive); in [11] it was -1.09; in assay [12] it was 1.12 (inactive). Further, the z-score in assay [13] is -1.55 (inactive); in assay [15], 0.95 (inactive); in assay [16], 1.57 (inactive); in assay [17], 1.11 (inactive); in [18], 0.311 (inactive); in [19] it was -1.36. The composite z-score in assay [14] is -0.57 (inactive); in assay [20], 0.32.
Regarding `C=CC[C@]1(C(=O)NCCN2CCOCC2)N=C(c2ccc(OCCCO)cc2)O[C@H]1c1ccccc1CN=[N+]=[N-]`, the z-score is 0.779 in [1]; 0.885 in assay [2]; 0.187 in assay [3]; 0.81 in [4]; -0.221 in assay [5]; 2.76 in assay [6]. Besides, the z-score was 0.0141 (inactive) in assay [7]; -1.08 in assay [8]; -0.244 in assay [9]; 1.2 (inactive) in assay [10]; 0.735 in [11]; -1.01 (inactive) in assay [12]. Moreover, the z-score was 0.33 (inactive) in assay [13]; -1.17 (inactive) in [15]; 0.724 (inactive) in [16]; 1.31 (inactive) in assay [17]; 0.351 (inactive) in assay [18]; 0.485 in assay [19]. In addition, the composite z-score was 0.453 (inactive) in assay [14] and -0.209 in assay [20].
In the case of `Cc1cc(C)cc(N2C(=O)CSC2c2cccc([N+](=O)[O-])c2)c1` (stereo not given), the z-score is 0.377 in assay [1]; -0.28 in assay [2]; 0.0887 in [3]; 1.22 in [4]; 0.699 in [5]; 1.43 in assay [6]. For the same compound, the z-score in assay [7] was 0.786 (inactive); in assay [8] it was -0.445; in assay [9], -0.541; in assay [10] it was -0.661 (inactive); in assay [11] it was -0.654; in assay [12], -0.899 (inactive). Also, the z-score was -1.81 (inactive) in [13]; -0.242 (inactive) in [15]; 0.265 (inactive) in [16]; 0.837 (inactive) in assay [17]; 0.384 (inactive) in assay [18]; -0.341 in [19]. Further, the composite z-score in assay [14] was -1.39 (inactive); in assay [20] it was 0.0808.
For `COCCCNC(=O)[C@@]1(Cc2ccccc2N=[N+]=[N-])N=C(c2ccc(OCCCO)cc2)O[C@H]1c1ccccc1`, the z-score in assay [1] is -1.07; in assay [2], 0.538; in [3] it was -0.412; in assay [4], -1.41; in [5], -2.78; in [6], 1.02. For the same compound, the z-score in [7] was 1.27 (inactive); in assay [8] it was -1.03; in [9], -0.34; in [10] it was 0.308 (inactive); in [11], -0.0132; in assay [12] it was -0.632 (inactive). Besides, the z-score in assay [13] was -0.681 (inactive); in assay [15] it was 0.441 (inactive); in [16], -0.115 (inactive); in assay [17], 0.987 (inactive); in [18], -0.325 (inactive); in [19], -0.647. The figures for the composite z-score in assay [14] and in assay [20] were 0.328 (inactive) and 0.234, respectively.
Consider `CCOC(=O)C[C@H]1[C@H](OC(=O)c2ccc(C(=O)c3ccccc3)cc2)[C@@H](NC(=O)Cc2ccc(OC)cc2)c2cc(OCCCO)ccc2N1C(=O)c1ccccc1`, for which the z-score was 0.0281 in assay [1]; -0.005 in assay [2]; 0.544 in [3]; -0.272 in assay [4]; -0.399 in [5]; 0.425 in assay [6]. Also, the z-score in [7] is -0.386 (inactive); in assay [8] it was 0.428; in [9], -0.107; in assay [10], 0.69 (inactive); in assay [11], 0.0566; in [12], 0.29 (inactive). Besides, the z-score in [13] was -0.292 (inactive); in assay [15], 0.325 (inactive); in [16], -0.193 (inactive); in assay [17], -0.307 (inactive); in [18] it was -0.215 (inactive); in assay [19], -0.268. Also, the composite z-score was -0.517 (inactive) in assay [14] and 0.169 in assay [20].
As to `COc1ccc([Si](C)(C)[C@@H]2[C@@H](CCn3cc([C@H](O)c4ccccc4)nn3)O[C@]3(C(=O)N(Cc4ccc(N5CCC5=O)cc4)c4ccccc43)[C@H]2C)cc1`, the z-score in assay [1] is 0.388; in assay [2], 1.05; in assay [3] it was 0.944; in assay [4], 0.738; in [5] it was -0.23; in assay [6], 1.63. In addition, the z-score is 1.9 (inactive) in [7]; -0.0445 in assay [8]; -0.855 in [9]; 0.668 (inactive) in [10]; 0.606 in assay [11]; 0.204 (inactive) in [12]. Also, the z-score in assay [13] is -0.189 (inactive); in assay [15], 1.36 (inactive); in [16], 2.06 (inactive); in assay [17] it was 1.57 (inactive); in [18] it was 1.18 (inactive); in assay [19], 1.1. In addition, the composite z-score in assay [14] was -0.102 (inactive); in [20] it was -0.239.
